# CBX7 inh: CBX7 chromodomain binding inhibitors, primary screen, biochemical, AlphaScreen; Chromobox protein homolog 7 (Homo sapiens), O95931; AlphaScreen His6-CBX7 / biotin-H3K27me3 peptide binding; active compounds read low; normalised signal (fraction of DMSO) (concentration not given with the values); 66,000 tested, 1.1% active; AID 1224903, 2016; in the data active = normalised signal below about 0.5
# Target sequence (O95931 whole entry, looked up): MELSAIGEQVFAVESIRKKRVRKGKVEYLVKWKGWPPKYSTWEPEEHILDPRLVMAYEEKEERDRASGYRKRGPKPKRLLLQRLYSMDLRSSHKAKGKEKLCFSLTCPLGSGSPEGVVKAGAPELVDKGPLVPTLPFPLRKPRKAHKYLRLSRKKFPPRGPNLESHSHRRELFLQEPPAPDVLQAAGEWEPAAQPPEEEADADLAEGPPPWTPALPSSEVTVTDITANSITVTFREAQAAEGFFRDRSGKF
# * hit, by the source's call; ! = not confirmed by another sample. Only a selection was taken, and hits are over-represented in it overall.
SMILES,CBX7 inh
Cc1cc(=O)oc2c(CN3CCCC3)c(O)ccc12,1.08
COCCNC(=O)c1nn(-c2ccccc2OC)c(=O)c2ccccc12,1.01
CC1CCCCC1NC(=O)c1ccc2nc(N3CCOCC3)sc2c1 (stereo not given),1.01
COc1cc2c(cc1OC)C(C(=O)Nc1ccccn1)C1c3ccccc3CCN1C2=O (stereo not given),1.05
c1cncc(-c2nnc3ccc4ccccc4n23)c1,0.361*
CCCn1c(=O)c(C(=O)NCc2cccnc2)c(O)c2ccccc21,0.958
CC(C)c1ccc(CNc2ccc3c(c2)ncn3C(C)(C)C)cc1,0.291*
Cc1ccc(Nc2c(-c3ccccn3)nc3cccc(C)n23)cc1,0.00144*
Cc1cc(C)n(-c2nc3ccccc3nc2Nc2ccc(N3CCCCC3)cc2)n1,0.42*
CCN(CC)c1ccc(Nc2nc(-c3c(C)nc4cc(C)ccn34)cs2)cc1,0.235*
CCOC(=O)c1cnc2ccc(C)cc2c1Nc1ccc(N(CC)CC)cc1,0.417*
Cc1nc2c(-c3ccccc3)c(C)nn2c(C)c1CCC(=O)N1CCCC1,1.22
CCc1nnc(NC(=O)c2ccc(S(=O)(=O)N3CCCC(C)C3)cc2)o1 (stereo not given),0.638
CCC(C)(C)C1CCc2oc3ccc(NS(=O)(=O)c4cccs4)cc3c2C1 (stereo not given),0.419*
CCN(CC)S(=O)(=O)c1ccc(C(=O)Nc2nnc(C3CC3)o2)cc1,0.00295*
O=C(Nc1ccc2oc(-c3cc(Br)ccc3Cl)nc2c1)c1cccc(F)c1,1.03
COc1ccc(-c2cc(C(=O)N3CCN(Cc4ccccc4)CC3)no2)cc1,1.06
Cc1ccc(Nc2c(-c3ccsc3)nc3cccc(C)n23)cc1,0.919
O=C(NCc1ccc2c(c1)OCO2)C1CCCN(c2nnc(-n3cccc3)s2)C1 (stereo not given),0.989
CC1CCN(c2nc3ccc(C(=O)NC4CCCC4)cc3s2)CC1,0.985
COc1ccc(-c2noc(-c3cc(-c4ccccc4)nc4ccccc34)n2)cc1,1.24
CCN1CCN(Cc2ccc(NC(=O)C3CCN(c4nn5c(=O)cc(C)nc5s4)CC3)cc2)CC1,1.24
CCC1CCCCN1S(=O)(=O)c1ccc(C(=O)Nc2nnc(-c3cccc(OC)c3)o2)cc1 (stereo not given),0.914
CCN(CC)CCN1C(=O)Cn2c3c(c4cccc1c42)CCC3,1.13
Cc1c(C(=O)Nc2ccccc2Cl)sc2ncn(Cc3cccc(F)c3)c(=O)c12,1.13
SMILES,CBX7 inh
Cc1ccc2c(c1)C(c1ccccc1)N(C(=O)c1ccc(C)c(C)c1)CC(=O)N2 (stereo not given),0.894
CCC1CCCCN1S(=O)(=O)c1ccc(C(=O)Nc2nnc(-c3ccc(OC)cc3)o2)cc1 (stereo not given),0.788
O=c1nc(/C=C/c2cccc(O)c2)cc(C(F)(F)F)[nH]1,1.01
COc1ccc(CN2CC(C(=O)NCc3ccc(F)cc3)CC2=O)cc1 (stereo not given),1.13
O=C(NCCCc1nc2ccccc2n1Cc1c(F)cccc1Cl)c1cccs1,1.03
Cc1ccc2nc(-c3ccc(S(=O)(=O)N4CCCCCC4)cc3)cn2c1,0.972
Cc1c(NC(=O)c2ncn[nH]2)cccc1-c1nc2ccccc2s1,0.18*
O=C(CSc1nnc(CNC(=O)c2ccccc2F)o1)Nc1nc2ccccc2s1,1.01
COc1ccc(-c2cc(C(=O)N3CCN(c4ccc(F)cc4)CC3)c3ccccc3n2)cc1,0.888
COc1ccc(NC(=O)[C@H](Cc2ccccc2)N2Cc3ccccc3C2=O)cc1Cl,0.306*
Cn1nc(-c2ccc(Cl)cc2)c2cc(C(=O)NCC3COc4ccccc4O3)sc21 (stereo not given),1.18
CN(C(=O)CCc1nc(-c2ccccc2F)no1)c1cccc(C(F)(F)F)c1,1.02
CCC1CCCCN1S(=O)(=O)c1ccc(C(=O)Nc2nnc(C)o2)cc1 (stereo not given),0.0944*
CCCCN(C)S(=O)(=O)c1ccc(C(=O)Nc2ccccc2-c2nc3ccccc3o2)cc1,1.04
COc1ccc(-c2noc(-c3ccc(Cl)cc3Cl)n2)cc1,0.954
O=C(C1=CCN(S(=O)(=O)c2ccc(Br)cc2)CC1)N1CCN(c2ccccn2)CC1,1.01
COc1ccccc1N1CCN(c2ncnc3ccccc23)CC1,1.03
COc1ccccc1N1CCN(c2nnc(C)c3ccccc23)CC1,1.17
CCCCCOc1ccc(C(=O)N(Cc2ccc(C(C)C)cc2)C2CCS(=O)(=O)C2)cc1 (stereo not given),0.968
N#Cc1nc(-c2ccccc2)oc1N1CCOCC1,0.873
CCn1c(C(=O)N2CCC(C(=O)N3CCN(c4ncccn4)CC3)CC2)cc2sccc21,0.921
O=C1c2[nH]nc(-c3ccccc3)c2C(c2ccccc2)N1c1ccccc1 (stereo not given),1
Cc1c(C(=O)Nc2ccc3c(c2)OCO3)sc2ncnc(N3CCN(c4ccccc4)CC3)c12,0.802
O=C(O)c1ccc(NCc2nc3ccccc3n2Cc2ccc(Cl)cc2)cc1,1.01
CCCC(=O)NCc1nc2ccccc2n1CC(C)C,1.23
SMILES,CBX7 inh
O=C(O)c1ccc(-c2nc(-c3ccc(C(=O)c4ccc(F)cc4)cc3)c(-c3ccc(F)cc3)[nH]2)cc1,0.711
Cc1nc2ccc(C(=O)NCCCN(C)C)cc2nc1C,0.978
COC(=O)CNC(=O)CCCNC(=O)Cn1cnc2sc(C)c(C)c2c1=O,0.921
CCCNC(=O)C1CCN(S(=O)(=O)c2cnc[nH]2)CC1,0.852
CCc1nnc(NC(=O)c2ccc(S(=O)(=O)N3CC(C)OC(C)C3)cc2)o1 (stereo not given),0.669
COc1ccc(-n2nc(C(=O)NCC(=O)Nc3ccc4c(c3)OCO4)c3ccccc3c2=O)cc1,1.01
CCn1cnc2cc(NCc3ccc(OC)cc3OC)ccc21,0.926
COC(=O)c1ccc(OCC(O)Cn2c(Cc3ccccc3)nc3ccccc32)cc1 (stereo not given),0.95
CN1CCN(CCCNC(=O)CC(C(=O)N2CCc3ccccc32)n2ccnc2)CC1 (stereo not given),0.98
Cc1ccc2c(c1)c1c3n2CCN(CCC(N)=O)C3CCC1 (stereo not given),0.967
COc1ccc(S(=O)(=O)NCc2ccc(C(=O)NCc3ccccc3OC)cc2)cc1,0.915
Cc1ccccc1NC(=O)c1ccc(F)c(S(=O)(=O)N2CCN(c3ccccc3)CC2)c1,0.995
Cc1nc2cc(-c3ccccc3)nn2c(C)c1CCC(=O)Nc1cccc(Cl)c1C,1
Cc1ccc(Nc2nc(-c3c(C)nc4sccn34)cs2)cc1,0.682
COc1cc(Nc2nc(-c3ccc(C4CCCCC4)cc3)cs2)c(OC)cc1Cl,0.459*!
CCOC(=O)c1cnc2ccc(OC)cc2c1Nc1ccc(OC)cc1,0.578
CCC(C)NC(=O)CCC(=O)Nc1ccc2nc(N3CCN(CC)CC3)cc(C)c2c1 (stereo not given),1.14
O=C(CN1C(=O)CSc2ncccc21)N1CCN(c2ccccc2)CC1,1.07
CCCn1c(C2CC(=O)N(c3cc(Cl)ccc3OC)C2)nc2ccccc21 (stereo not given),0.996
CCN(Cc1ccccc1)S(=O)(=O)c1ccc(C(=O)Nc2nnc(COC)o2)cc1,0.883

# From PubChem
